# Source: PubChem BioAssay (EPA / NIEHS)
# Calls of active or inactive are those of the source. How the source made its calls: active means hit-call score of the fitted dose curve at least 0.9, where 1 is the maximum; inactive means score below 0.9.
# Test: CCTE_Harrill_HTTr_Viability_MCF7: CCTE's 6-hour Cell Viability Assessment for the High-Throughput Transcriptomics (HTTr) Platform, in MCF-7 cells cultured in DMEM + 10% fetal bovine serum, Harrill Lab (AID 2284010)
# Outline: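 Viability measured through PI dye exclusion by high-content imaging at 6 h post-dosing.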
row,SMILES,outcome
1,O=P(Oc1ccccc1)(Oc1ccccc1)Oc1ccccc1,inactive
2,CCOC(=O)c1ccccc1C(=O)OCC,inactive
3,CCOP(=S)(OCC)SCSc1ccc(Cl)cc1,inactive
4,CSC(C)(C)C=NO,inactive
5,Nc1cc2c3c(c1)C(c1ccccc1)=N[C@@H](NC(=O)c1cccnc1)C(=O)N3CC2,inactive
6,ClC(Cl)c1ccccc1,inactive
7,O=[N+]([O-])c1ccccc1,inactive
8,CCOP(=S)(NC(C)C)Oc1ccccc1C(=O)OC(C)C (centres undefined),inactive
9,O=P1(N(CCCl)CCCl)NCCCO1 (centres undefined),inactive
10,CCCCC(CC)COC(=O)c1c(Br)c(Br)c(Br)c(Br)c1C(=O)OCC(CC)CCCC (centres undefined),inactive
11,O=C(O)CF,inactive
12,O=NN1CCCC1,inactive
13,CN(C)C(=O)Cl,inactive
14,Cc1c([N+](=O)[O-])cc2c(c1[N+](=O)[O-])C(C)(C)CC2(C)C,inactive
15,O=C(O)C(Cl)Cl,inactive
16,CCCCN(CCCC)N=O,inactive
17,N#Cc1ccc(O)cc1,inactive
18,C/C(=N\NC(=O)Nc1cc(F)cc(F)c1)c1ncccc1C(=O)O,inactive
19,FC(F)(F)c1ccc(Cl)cc1,inactive

row,SMILES,outcome
1,CCCCc1ccccc1,inactive
2,c1nc[nH]n1,inactive
3,CC(Cc1ccc(OCC(=O)O)cc1)NCC(O)c1csc(C(F)(F)F)n1 (centres undefined),inactive
4,c1ccc(OP(Oc2ccccc2)Oc2ccccc2)cc1,inactive
5,c1ccc2c(c1)sc1ccccc12,inactive
6,CCCCN(CCCC)SN(C)C(=O)Oc1cccc2c1OC(C)(C)C2,inactive
7,CCOS(=O)(=O)OCC,inactive
8,Cc1ccc2c(c1N)C(=O)c1ccccc1C2=O,inactive
9,Cc1cccc(N)c1,inactive
10,Cc1ccc(O)cc1C,inactive
11,O=[N+]([O-])c1ccc(Cl)c(Cl)c1,inactive
12,CC(O)C#N (centres undefined),inactive
13,Nc1ccc([N+](=O)[O-])cc1Cl,inactive
14,CCCN(CCC)c1c([N+](=O)[O-])cc(C(C)C)cc1[N+](=O)[O-],inactive
15,CCCCOCC1CO1 (centres undefined),inactive
16,CC(C)(C)OOC(C)(C)C,inactive
17,O=S(=O)(c1ccc(O)cc1)c1ccc(O)cc1,inactive
18,COP(=O)(O)OC,inactive
19,CCOP(=S)(S)OCC,inactive

# Test: CCTE_Harrill_HTTr_Apoptosis_MCF7: CCTE's 6-hour Apoptosis Assessment for the High-Throughput Transcriptomics (HTTr) Platform, in MCF-7 cells cultured in DMEM + 10% fetal bovine serum, Harrill Lab (AID 2284011)
# Outline: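 Read-out: CellEvent Caspase 3/7 Green signal by high content imaging, gain-of-signal indicating apoptosis. MCF-7 cells, DMEM + 10% FBS, eight-point dilution series, 6 h exposure. Curves fitted bidirectionally relative to DMSO negative control.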
row,SMILES,outcome
1,O=P(Oc1ccccc1)(Oc1ccccc1)Oc1ccccc1,inactive
2,Nc1cc2c3c(c1)C(c1ccccc1)=N[C@@H](NC(=O)c1cccnc1)C(=O)N3CC2,inactive
3,O=[N+]([O-])c1ccccc1,inactive
4,O=C(O)CF,inactive
5,CN(C)C(=O)Cl,inactive
6,Cc1c([N+](=O)[O-])cc2c(c1[N+](=O)[O-])C(C)(C)CC2(C)C,inactive
7,N#Cc1ccc(O)cc1,inactive
8,C/C(=N\NC(=O)Nc1cc(F)cc(F)c1)c1ncccc1C(=O)O,inactive
9,CCCCc1ccccc1,inactive
10,c1nc[nH]n1,inactive
11,CC(Cc1ccc(OCC(=O)O)cc1)NCC(O)c1csc(C(F)(F)F)n1 (centres undefined),inactive
12,c1ccc(OP(Oc2ccccc2)Oc2ccccc2)cc1,inactive
13,c1ccc2c(c1)sc1ccccc12,inactive
14,CCCCN(CCCC)SN(C)C(=O)Oc1cccc2c1OC(C)(C)C2,inactive
15,CCOS(=O)(=O)OCC,inactive
16,Cc1cccc(N)c1,inactive
17,Cc1ccc(O)cc1C,inactive
18,CCCN(CCC)c1c([N+](=O)[O-])cc(C(C)C)cc1[N+](=O)[O-],inactive
19,CC(C)(C)OOC(C)(C)C,inactive
20,O=S(=O)(c1ccc(O)cc1)c1ccc(O)cc1,inactive
21,CCOP(=S)(S)OCC,inactive
